Data taken from PubChem BioAssay AID1508602 (The Scripps Research Institute Molecular Screening Center, 2020).
Values joined by “and” are separate entries in the source; they are usually repeats but may differ in a detail not shown here. Identical values can stand only once. Out of some 650,000 compounds screened, about 6,800 (1%) were called active. Cut-off read from the data, not from the text of the source: active = activation above about 4.9%; inactive = the rest. The list comes from a sample in which actives are over-represented; it also holds similar structures and randomly drawn compounds.

Target: G-protein coupled receptor 151 (Homo sapiens) (UniProt Q8TDV0)
Experiment: activators of human GPR151, primary screen, cell-based, PathHunter beta-arrestin, luminescence (AID 1508602);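 note: 0% = median of compound wells and 100% = cells with positive control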
Details: PathHunter beta-arrestin GPR151 cells, at 11.2 µM, active compounds read high

Chain of G-protein coupled receptor 151 (Homo sapiens) (Q8TDV0 whole entry, looked up): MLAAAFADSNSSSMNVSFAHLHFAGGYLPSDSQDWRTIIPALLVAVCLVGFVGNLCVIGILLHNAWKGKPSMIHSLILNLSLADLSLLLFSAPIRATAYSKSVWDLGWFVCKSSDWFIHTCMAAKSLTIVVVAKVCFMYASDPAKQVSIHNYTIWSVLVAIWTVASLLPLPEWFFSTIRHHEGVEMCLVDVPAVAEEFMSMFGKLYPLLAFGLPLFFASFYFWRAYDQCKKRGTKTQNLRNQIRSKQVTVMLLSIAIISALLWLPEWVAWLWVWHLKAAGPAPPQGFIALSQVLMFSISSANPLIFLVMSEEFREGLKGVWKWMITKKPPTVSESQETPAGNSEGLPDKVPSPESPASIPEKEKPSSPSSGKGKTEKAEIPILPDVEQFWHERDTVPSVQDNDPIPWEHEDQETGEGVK

Row | Compound | activation
1 | CCCN1CCC(N2CCN(c3cccc(Cl)c3)CC2)CC1 | -0.685% (inactive)
2 | CCOc1ccccc1CNn1c(-c2ccc(OC)cc2)nc2ccccc2c1=O | -1.68% (inactive)
3 | Cc1ccc(-c2nc(CCNC(=O)c3cccs3)cs2)cc1 | -1.14% (inactive)
4 | Cc1[nH]nc(Nc2cccc(C(F)(F)F)c2)c1[N+](=O)[O-] | 0.158% (inactive)
5 | CC(NC(=O)Nc1ccc(Br)cc1Br)(C(F)(F)F)C(F)(F)F | -0.154% (inactive)
6 | O=C(O)COc1ccc(NC(=O)/C=C/c2ccco2)cc1 | 3.09% (inactive)
7 | Cc1ccc(NC(=O)C2(C)CC3c4ccccc4C2c2ccccc23)cc1C (centres undefined) | -0.659% (inactive)
8 | O=C(Nc1cc([N+](=O)[O-])ccc1Cl)c1cc(Cl)ccc1Cl | -0.475% (inactive)
9 | COC(CNC(=O)CC(NS(=O)(=O)c1ccc(C)cc1)c1ccco1)OC (centres undefined) | -0.827% (inactive)
10 | COc1cc(OC)cc(C(=O)Nc2ccc3c4c(cccc24)CC3)c1 | 16.6% (active)
11 | COc1cc(/C=N/N=C2/NC(=O)CS2)ccc1OC(=O)c1ccccc1C | 10.4% (active)
12 | CCc1ccc(NC(=O)CCS(=O)(=O)c2cc3c(cc2Cl)NC(=O)CO3)cc1 | 0.977% (inactive)
13 | COc1ccc(C=C(C#N)C#N)c(CSc2ccccn2)c1 | 5.44% (active)
14 | Cc1cccc(CN2CCN3C(=O)[C@H](Cc4cnc[nH]4)NC(=O)[C@H]3C2)n1 | 0.592% (inactive)
15 | O=C1/C(=C\c2cccs2)SC(=S)N1Cc1ccco1 | -0.646% (inactive)
16 | O=C(NCCOc1ccccc1)c1cnc(Nc2cccnc2)s1 | 0.0811% (inactive)
17 | Cc1cc(C)c2c(=O)[nH]c(SCC(=O)c3ccc(F)cc3)nc2n1 | 3.2% (inactive)
18 | O=C1/C(=C\c2ccccc2)C(N2CCOCC2)=NN1c1ccc([N+](=O)[O-])cc1 | 6.57% (active)
19 | N#Cc1c(SCC(=O)Nc2ccc(Br)cc2)nsc1SCC(=O)Nc1ccc(Br)cc1 | -0.245% (inactive)
20 | Fc1ccc(C2Oc3ccc(Cl)cc3C3CC(c4cccs4)=NN32)cc1 (centres undefined) | 0.238% (inactive)
21 | CCCC1CCC(c2ccc(-c3ccc(CC)cn3)cc2F)CC1 (centres undefined) | 3.24% (inactive)
22 | Cc1ccc(C(=O)Nc2ccc(N(C)C)cc2)cc1C | -2.22% (inactive)
23 | COc1ccc(/C=C(\C#N)C(=O)Nc2cccc(S(=O)(=O)N3CCCCC3)c2)cc1 | 6.12% (active)
24 | CCOC(=O)c1[nH]c2ccc(OC)cc2c1NC(=O)CN(C)C | 6.75% (active)

Row | Compound | activation
25 | COc1cc(-c2cncc(-c3cccc(C(=O)NCCN(C)C)c3)n2)cc(OC)c1OC | -0.823% (inactive)
26 | O=C(N1CCCCCC1)C12CC3CC(CC(C3)C1)C2 | 0.202% (inactive)
27 | CC/C=C\C/C=C\C/C=C\C/C=C\C/C=C\C[C@H]1O[C@H]1CCC(=O)OC | 0.982% (inactive)
28 | CCOc1ccc2cc(C#N)c(SCC(=O)Nc3ccccc3C(=O)OC)nc2c1 | -0.792% (inactive)
29 | Cc1ccc(-n2[nH]c(C)c(C=Nc3ccc(N=Cc4c(C)[nH]n(-c5ccc(C)c(C)c5)c4=O)cc3)c2=O)cc1C | 1.34% (inactive)
30 | Cc1ccc(N=Cc2c(NCc3ccco3)nc3c(C)cccn3c2=O)cc1 | -0.949% (inactive)
31 | CCOc1ccc(CN2CCN(Cc3ccc(C)o3)C(CCO)C2)cc1CO (centres undefined) | 1.78% (inactive)
32 | N=C1CCCN1CC(=O)c1ccccc1 | 0.114% (inactive)
33 | C=CCNC(=O)/C(=C/c1ccc(Cl)cc1)NC(=O)c1ccccc1 | 3.04% (inactive)
34 | CCOc1ccc(N2C(=O)C3C4C=CC(C5CC45)C3C2=O)cc1 (centres undefined) | -1.25% (inactive)
35 | CCC(Cc1ccccc1)NC(=O)c1ccco1 (centres undefined) | 0.495% (inactive)
36 | COc1ccc(C2/C(=C(\O)c3ccc(Br)cc3)C(=O)C(=O)N2c2nccs2)cc1OC (centres undefined) | -0.318% (inactive)
37 | Cc1ccccc1CC1(CO)CCCN(C(=O)CN(C)Cc2ccncc2)C1 (centres undefined) | 0.125% (inactive)
38 | CCOc1cccc(NC(=O)Cn2nc(-c3ccc4c(c3)OCCO4)ccc2=O)c1 | 8% (active)
39 | CCOc1ccc(/C=C2N=C(/C=C/c3cccc(Cl)c3Cl)OC\2=O)cc1 | 6.64% (active)
40 | O=C(CCN(Cc1ccc(Cl)cc1)S(=O)(=O)c1ccc(Br)cc1)NO | 0.218% (inactive)
41 | Nc1ccc(C(=O)Nc2nc3ccc(C(=O)N4CCCCC4)cc3s2)cc1 | -0.249% (inactive)
42 | Cc1cccc(C(=O)OCC(=O)NC(=O)NCc2ccccc2)c1C | 0.774% (inactive)
43 | COc1ccc(COC(=O)C2=C(C)NC3=C(C(=O)CCC3)C2c2cccc([N+](=O)[O-])c2)cc1 (centres undefined) | -0.575% (inactive)
44 | CCOc1ccc(NC(=O)COc2cccc(C)c2C)cc1 | 5.81% (active)
45 | CCC(CC)C(=O)Nc1cccc(F)c1 | 4.27% (inactive)
46 | Cc1cccc2c(C(=O)N3CCOCC3)cc(-c3ccccc3)nc12 | 0.152% (inactive)
47 | CCn1c(NCCO)nc2ccccc21 | 1.96% (inactive)
48 | Cc1ccc(C)c(NC(=O)C(Cc2ccccc2)N2C(=O)c3cccc([N+](=O)[O-])c3C2=O)c1 (centres undefined) | 1.63% (inactive)

Row | Compound | activation
49 | CC1CCC(NS(=O)(=O)c2ccc3c(c2)oc(=O)n3C)CC1 (centres undefined) | 0.208% (inactive)
50 | COC(=O)c1ccccc1NC(=O)C1=CC(c2cccc(OC)c2)=NS(=O)(=O)N1C | 2.65% (inactive)
51 | COc1cc(CO)cc(Cl)c1OCc1ccccc1 | 0.149% (inactive)
52 | O=C(CNC(=O)c1ccc(NC2CC2)c([N+](=O)[O-])c1)Nc1ccc(F)c(F)c1F | 0.807% (inactive)
53 | Nc1nc(NC(=O)/C=C/c2ccc(Cl)cc2)nn1-c1ccccc1 | 0.321% (inactive)
54 | CC1CCCC(NCc2c(C(=O)O)n(Cc3ccc(F)cc3)c3ccccc23)C1C (centres undefined) | 0.786% (inactive)
55 | COc1ccc(OC)c(NC(=S)Nc2ccccn2)c1 | 9.49% (active)
56 | COc1ccc(CCNC(=O)Cn2cnc3sc4c(c3c2=O)CCC4)cc1OC | 0.328% (inactive)
57 | COc1cc(NC(=O)c2sc3ncnc(N4CCCCC4)c3c2C)cc(OC)c1OC | 5.99% (active)
58 | CCOc1ccc(NC(=O)NC(=O)N(C)S(C)(=O)=O)cc1 | -0.0562% (inactive)
59 | CC(C(=O)NCCN1CCOCC1)n1c2ccccc2c2cn[nH]c(=O)c21 (centres undefined) | 6.21% (active)
60 | CC(=O)c1c(C)[nH]c(C(=O)Nc2cc(S(=O)(=O)N(C)C)ccc2C)c1C | 0.871% (inactive)
61 | CCCCOC(=O)C1=C(C)NC2=C(C(=O)CCC2)C1c1ccccc1[N+](=O)[O-] (centres undefined) | 1.59% (inactive) and 0.946% (inactive)
62 | O=C(Nc1ccc(NC(=O)c2cccnc2Cl)cc1)c1ccco1 | 0.162% (inactive)
63 | CCCCCCOC(=O)c1cc(C(=O)OCCCCCC)c(C)nc1C | 6.55% (active)
64 | CCC(C)C(=O)N1CCc2c(C(=O)NCc3ccsc3)c(OC)cc(=O)n2CC1 (centres undefined) | 0.148% (inactive)
65 | Cc1ccccc1Cn1cc(SCC(=O)N2CCCC2)c2ccccc21 | -1.67% (inactive)
66 | Cc1cccc(NC(=O)CN2C(=O)S/C(=C\c3ccc(Br)s3)C2=O)c1 | 1.12% (inactive)
67 | Cc1cc(=O)[nH]c(SCC(=O)Nc2ccccn2)n1 | 0.382% (inactive)
68 | FC(F)Oc1ccccc1C1C=C(c2ccc(Cl)cc2)Nc2nnnn21 (centres undefined) | -0.0148% (inactive)
69 | c1ccc(Nc2cc(NCc3ccc4c(c3)OCO4)ncn2)cc1 | -0.773% (inactive)
70 | COc1ccc(Br)cc1C(=O)NCC1COc2ccccc2O1 (centres undefined) | 5.44% (active)
71 | COc1ccc(NC(=S)NC(=O)c2ccc([N+](=O)[O-])cc2)c(OC)c1 | 3.1% (inactive)
72 | CCc1nc2sc3c(c2c2nnc(SCC(=O)NCc4ccco4)n12)CCCC3 | -0.144% (inactive)

Row | Compound | activation
73 | CN(CC(COc1cccc2ccccc12)OC(=O)c1ccc(Cl)cc1Cl)C1=NS(=O)(=O)c2ccccc21 (centres undefined) | 0.501% (inactive)
74 | CC1=C(C(=O)OCC2CCCO2)C(c2ccccc2F)C2=C(CCCC2=O)N1 (centres undefined) | 0.289% (inactive)
75 | O=C(Cc1ccc([N+](=O)[O-])cc1)Nc1cccc(Cl)c1 | -0.456% (inactive)
76 | S=C(NCc1ccccc1)NCc1nc2ccccc2[nH]1 | 1.09% (inactive)
77 | O=C(Nc1ccc(NC(=O)c2cccc3c(Br)cccc23)cc1)c1ccco1 | 34.7% (active)
78 | Cc1ccc(S(=O)(=O)NCC(c2cccnc2)N2CCN(c3ccc(F)cc3)CC2)cc1 (centres undefined) | 4.96% (active)
79 | CCC(=O)Nc1c(C(=O)Nc2ccccc2)oc2ccccc12 | -0.454% (inactive)
80 | NC(=O)c1c(NC(=O)c2ccccc2F)sc2c1CCCCCC2 | 1.12% (inactive)
81 | CCC(C)NC(=O)c1sc2nc(C)nc(N3CCCCC3)c2c1C (centres undefined) | 2.24% (inactive)
82 | CCC(=O)Nc1ccc(C(=O)c2ccccc2)cc1NC(=O)CC | 0.269% (inactive)
83 | CCOc1ccccc1-c1cc(C(=O)N2CCOCC2)c2ccccc2n1 | 13.1% (active)
84 | CC(C)(C)NC(=O)C1CC(c2ccccc2Cl)=NO1 (centres undefined) | 1.12% (inactive)
85 | CCCCC(=O)Nc1ccc(C(=O)N2CCN(c3ccccc3F)CC2)cc1 | 1.25% (inactive)
86 | COc1ccc(NC(=O)Cc2ccc(C)cc2)cc1 | -2.5% (inactive)
87 | CC1=C(C(=O)OCCc2ccccc2)C(c2ccc(Br)cc2)NC(=O)N1 (centres undefined) | -1.85% (inactive)
88 | O=C(Nc1ccc(S(=O)(=O)Nc2ncccn2)cc1)c1cncc(Br)c1 | -0.902% (inactive)
89 | COc1ccc(S(=O)(=O)n2nc(-c3cc(OC)cc(OC)c3)cc2N)cc1 | -1.02% (inactive)
90 | Cc1cccc(NC(=O)CCn2c(=O)oc3ccccc32)c1 | -0.466% (inactive)
91 | COc1cc([N+](=O)[O-])ccc1NC(=O)N1CCN(C2CCCCC2)CC1 | -0.0069% (inactive)
92 | O=C(N/N=C/c1cc(Cl)ccc1O)c1cc(-c2ccccc2)n[nH]1 | 5.58% (active)
93 | CC(C)COC(=O)c1ccc(NC(=O)C2C3C=CC(C3)C2C(=O)O)cc1 (centres undefined) | 6.08% (active)
94 | COc1ccc(S(=O)(=O)N(C)CC(=O)Nc2cccc(C(F)(F)F)c2)cc1OC | 1.26% (inactive)
